HCMV antiviral: qHTS Assay for inhibitors of the human cytomegalovirus (HCMV). HFF cells, HCMV-luciferase reporter, 72 h; stronger effect = lower value. activity change, negative = inhibition, % at 57.5 µM. 410,000 tested, 4.5% active. AID 1259415, 2018; in the data active = activity change below about -60%; inconclusive = no clear call, values can overlap the other calls; inactive = above about -39%
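Two-dose cell screen: HFF monolayers treated with compounds and infected with luciferase-expressing HCMV at 1 PFU/cell, 72 h at 37C, then lysed for luciferase measurement.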
FMDV antiviral: High Throughput Screening for Foot and Mouth Disease Virus Antivirals | FMDV antiviral cell-based qHTS | Potency, µM (highest dose often 57.9 µM), usual class: inhibitors | 410,000 tested, 1.2% active; calls by dose curve; tested in HEK293T cells; also: read-out not given here; nearly all actives have a fitted effect of over 45% in size
VACV Venus inh: qHTS for Stage-Specific Inhibitors of Vaccinia Orthopoxvirus: Venus Reporter Primary qHTS. Vaccinia virus Venus reporter expression, fluorescence. Potency, µM (highest dose often 36.5 µM), hits mostly inhibitors. 330,000 tested, 0.46% active. AID 720580, 2013; calls by dose curve; tested in A549 cells; also: nearly all actives have a fitted effect of over 30% in size
HCV inh: qHTS Assay for Inhibitors of Hepatitis C Virus (HCV). 340,000 tested, 3.4% active. Potency, µM (titrated, usually from 41.8 µM), usual class: inhibitors. Huh7.5.1 HCVcc-Cre infection, luciferase reporter, 44 h; active = well fitted inhibition curve with a large enough effect; inconclusive = small, poorly fitted or top-dose-only effect, or another doubt; inactive = no such curve, though single readings can be large or run the other way
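Cells seeded at 1,000/well and cultured 4 h, then compounds added followed by HCVcc-Cre virus (~0.5 moi). After 44 h further culture, luciferase substrate was added, plates held 15 min at room temperature, and luminescence read for 15 sec.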
VACV mCherry inh: qHTS for Stage-Specific Inhibitors of Vaccinia Orthopoxvirus: mCherry Reporter Primary qHTS. Vaccinia virus mCherry reporter infection, fluorescence. Potency, µM (doses to about 36.5 µM), usual class: inhibitors. 310,000 tested, 0.63% active. AID 720579, 2013; calls by dose curve; tested in A549 cells; also: nearly all actives have a fitted effect of over 35% in size
A number is an active result; ! = not active in a repeat; [ ] = remark or other dose. A selection: hits, their analogues and other compounds. The true share with any hit is near 7.3%.

`N[C@@H](Cn1cc(F)c(=O)[nH]c1=O)C(=O)O` gave FMDV antiviral inactive.
For C#CCOc1c(Br)cc(/C=N/O)cc1OCC the results were HCMV antiviral inconclusive, FMDV antiviral inactive, VACV Venus inh inactive and HCV inh 2.24µM.
O=C(Nc1ccc(N2CCN(C(=O)c3ccccc3)CC2)cc1)c1cc2ccccc2o1 was read as HCMV antiviral -65.9, FMDV antiviral 14.1µM, VACV Venus inh inconclusive and HCV inh inconclusive.
Screening Cc1cccc(OCC(=O)Nc2cc(-c3nc4cc(Cl)ccc4o3)ccc2C)c1 returned VACV Venus inh inconclusive and VACV mCherry inh inactive.
CN(CC1CCCN(CCc2cccc(C(F)(F)F)c2)C1)C(=O)c1ccco1 (configuration not stated) was read as HCMV antiviral inactive, FMDV antiviral inactive and HCV inh inactive.
Screening O=C1NC2C3CC(c4ccccc43)C12 (configuration not stated) returned HCMV antiviral -70, FMDV antiviral inactive, VACV Venus inh inactive and VACV mCherry inh inactive.
`O=C(NCc1ccccc1)C1(CC2CC(c3ccccc3)=NO2)CCNCC1` (configuration not stated) gave HCMV antiviral inactive, FMDV antiviral inactive, VACV Venus inh inactive, HCV inh inconclusive and VACV mCherry inh inactive.
`COc1ccccc1N1CCN(C2=Nc3cccc4cccc2c34)CC1` gave HCMV antiviral inactive, FMDV antiviral inactive, VACV Venus inh inactive, HCV inh 13µM and VACV mCherry inh inactive.
For O=C(c1ccco1)N1CCCC(c2nc3c(nnn3Cc3ccccc3)c(=O)[nH]2)C1 (configuration not stated) the results were HCMV antiviral inactive, FMDV antiviral inactive, VACV Venus inh inactive, HCV inh inactive and VACV mCherry inh inactive.
`CC1(C)Cc2ccccc2-c2nnc(SCC(=O)N3CCc4ccccc43)n21` gave HCMV antiviral inactive, FMDV antiviral inactive and HCV inh inconclusive.
`Cc1cccc(-n2ncc3c2CCCC3NC(=O)CCN2CCCO2)c1C` (configuration not stated) gave HCMV antiviral -75.9, FMDV antiviral inactive, VACV Venus inh inactive, HCV inh inconclusive and VACV mCherry inh inactive.
Screening CCc1cc(Cn2nc(-c3ccccc3)cc2C(=O)NCc2cccc(Br)c2)on1 returned HCMV antiviral inconclusive, FMDV antiviral inactive, VACV Venus inh inactive, HCV inh 3.2µM and VACV mCherry inh inactive.
COCCN1C(=O)c2[nH]nc(-c3ccccc3O)c2C1c1ccc(Cl)c(Cl)c1 (configuration not stated) was read as HCMV antiviral inactive, FMDV antiviral inactive, VACV Venus inh inactive and VACV mCherry inh inactive.
CSc1ncccc1C(=O)OCC(=O)N1CC2(C)CC1CC(C)(C)C2 (configuration not stated) was read as HCMV antiviral inconclusive, FMDV antiviral inactive, VACV Venus inh inactive, HCV inh inactive and VACV mCherry inh inactive.
COc1ccc(C(C)=O)cc1CN1C(=O)C(C)ON=C1c1ccccn1 (configuration not stated) was read as HCMV antiviral inactive, FMDV antiviral inactive, VACV Venus inh inactive and VACV mCherry inh inactive.
Screening Cc1ccc(/C=C/C(=O)c2ccc([N+](=O)[O-])o2)cc1 returned HCMV antiviral -79, FMDV antiviral inconclusive, VACV Venus inh inconclusive, HCV inh 0.56µM and VACV mCherry inh inactive.
O=C(Nc1cnn(C23CC4CC(CC(C4)C2)C3)c1)c1cnn2c(C(F)(F)F)cc(-c3ccco3)nc12 was read as HCMV antiviral inactive, VACV Venus inh inactive, HCV inh 11µM! and VACV mCherry inh inactive.
For CC1CC2=C(NC(=S)NC2c2cccc(F)c2)/C(=C/c2cccc(F)c2)C1 (configuration not stated) the results were HCMV antiviral inactive, FMDV antiviral inconclusive, VACV Venus inh inconclusive, HCV inh 10µM and VACV mCherry inh inconclusive.
`Cc1cc2c(c(-c3ccc4nc(C)ccc4c3)c1)OC(CNC(=O)Cc1ccn(C)c1)C2` (configuration not stated) gave FMDV antiviral inactive, VACV Venus inh inactive and VACV mCherry inh inactive.
`O=C(O)/C=C/c1ccc([N+](=O)[O-])o1` gave HCMV antiviral inactive, FMDV antiviral inactive, VACV Venus inh inactive, HCV inh inactive and VACV mCherry inh inactive.
`COc1cc(/C=C(\C#N)c2nc3ccc(C)cc3[nH]2)ccc1OC(C)C` gave HCMV antiviral -68, FMDV antiviral inactive, VACV Venus inh inactive and VACV mCherry inh inactive.
For CCN(CC)c1nc(Nc2ccc(Cl)cc2)nc(OCC#N)n1 the results were HCMV antiviral -67.7, FMDV antiviral inconclusive, VACV Venus inh inconclusive and HCV inh inconclusive.
NC(N)=N/N=C/c1c(Cl)cccc1Cl was read as HCMV antiviral -73.0!, FMDV antiviral inactive, VACV Venus inh inactive, HCV inh inactive and VACV mCherry inh inactive.
Screening Cc1nn(-c2ccccc2)c(Cl)c1CN(C(=O)CCl)c1cccc2ccccc12 returned HCMV antiviral -99, FMDV antiviral 28µM, VACV Venus inh inconclusive, HCV inh inconclusive and VACV mCherry inh inactive.
`OC(c1ccc(F)c(F)c1)c1ncc(-c2ccc(Cl)cc2)[nH]1` (configuration not stated) gave HCMV antiviral -64.5, FMDV antiviral inactive, VACV Venus inh inconclusive and VACV mCherry inh inconclusive.
`CCc1ccc(OCC2NCCc3cc(OC)c(OC)cc32)cc1` (configuration not stated) gave HCMV antiviral -90, FMDV antiviral inactive and HCV inh inactive.
Screening Cc1ccccc1C(=O)Nc1nnc(-c2ccco2)s1 returned HCMV antiviral inactive, FMDV antiviral inconclusive, VACV Venus inh inactive, HCV inh 11.2µM and VACV mCherry inh inactive.
`CCCCCCCCCCCCCCC[C@@H](O)[C@H](CO)NC(C)=O` gave FMDV antiviral inactive[6.7 µM], VACV Venus inh inactive[3.33 µM] and VACV mCherry inh inactive[3.33 µM].
O=C(N/N=C/c1cc([N+](=O)[O-])ccc1O)c1cc(-c2ccccc2)nc2ccccc12 was read as HCMV antiviral -100, FMDV antiviral inactive, VACV Venus inh inactive, HCV inh inconclusive and VACV mCherry inh inconclusive.
O=C(c1cc2ccccn2n1)N1CCN(c2cccc(C(F)(F)F)c2)CC1 was read as HCMV antiviral -68, FMDV antiviral inconclusive and HCV inh inactive.
Screening Cc1ccc(SCC2(O)CCN(S(=O)(=O)c3ccc(Cl)cc3)CC2)cc1 returned HCMV antiviral inactive, FMDV antiviral inconclusive and HCV inh inconclusive.
